Experimental data from the supplement of paper PMC3334620.
The full ranking holds about 33,000 sequences; the median of “E-score (-0.5 to 0.5)” is about -0.011, and the highest 2% start at about 0.28. Many of the other results were omitted from the sample, so the highest values are more common in it than they were.

Each sequence was assayed against T1, Gcr1 (UniProt P07261) (assay: PBM E-score (8-mer binding enrichment) (E-score (-0.5 to 0.5)); higher = stronger / more preferred TF binding). Conditions: protein concentration: 100 nM; construct: GST-full length.
T1 sequence: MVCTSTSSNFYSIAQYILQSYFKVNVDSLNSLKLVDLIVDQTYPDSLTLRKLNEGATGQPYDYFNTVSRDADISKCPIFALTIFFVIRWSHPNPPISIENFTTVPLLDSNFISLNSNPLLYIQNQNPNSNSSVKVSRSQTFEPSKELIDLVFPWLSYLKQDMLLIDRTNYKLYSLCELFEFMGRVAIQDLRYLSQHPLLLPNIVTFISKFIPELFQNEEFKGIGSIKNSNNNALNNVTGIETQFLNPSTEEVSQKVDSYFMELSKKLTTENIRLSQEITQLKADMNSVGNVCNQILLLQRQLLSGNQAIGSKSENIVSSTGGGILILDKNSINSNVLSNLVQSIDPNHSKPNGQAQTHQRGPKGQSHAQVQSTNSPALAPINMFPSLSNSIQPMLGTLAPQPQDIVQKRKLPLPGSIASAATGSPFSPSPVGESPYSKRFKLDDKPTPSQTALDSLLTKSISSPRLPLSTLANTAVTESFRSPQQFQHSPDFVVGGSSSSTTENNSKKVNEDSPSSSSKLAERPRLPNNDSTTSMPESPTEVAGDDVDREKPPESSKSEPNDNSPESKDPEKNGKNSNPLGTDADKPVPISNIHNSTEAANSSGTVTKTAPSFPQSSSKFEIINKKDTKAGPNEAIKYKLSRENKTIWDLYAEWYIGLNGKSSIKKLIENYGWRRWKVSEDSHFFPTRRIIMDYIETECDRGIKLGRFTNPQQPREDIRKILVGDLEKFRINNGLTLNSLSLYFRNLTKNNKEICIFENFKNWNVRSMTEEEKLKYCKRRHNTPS
In short: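 Full-length yeast transcription factors or their DNA-binding domains, GST-tagged and expressed with PURExpress, were applied at about 100-200 nM to universal all-10-mer Agilent arrays. These arrays had been made double-stranded by primer extension on fresh or once-stripped slides. Detection used fluorescent anti-GST, normalisation used masliner, and E-scores for ungapped eight-base words pooled with reverse complements came from the Universal PBM Analysis Suite.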

Row | Sequence | PBM E-score
1 | GGAACCCA | 0.394
2 | GGAACGGA | -0.0468
3 | ATGGCTGC | 0.168
4 | GGCGTCTA | 0.342
5 | GGCACTCA | -0.189
6 | CAGGAACC | 0.32
7 | CAAGAAAA | 0.248
8 | GGGAGTGA | -0.0739
9 | ACTTCTCG | -0.0046
10 | GGAGTACC | -0.0959
11 | ACAAGAAT | 0.252
12 | CTTACCCC | -0.052
13 | AAGAGGGG | 0.0114
14 | AGCAGCTC | 0.16
15 | GGAACCAA | 0.31
16 | CGACTCCA | 0.0419
17 | GCAACCAA | 0.302
18 | CAAGCCGC | -0.00721
19 | CCCTATAA | 0.141
20 | CAGGATGG | -0.132
21 | CCGGACGG | -0.116
22 | ACGGCACG | -0.0602
23 | GAAGTCAC | 0.00882

Row | Sequence | PBM E-score
24 | TCCTGTAA | 0.354
25 | CCGCAAAA | 0.0921
26 | GCGAGCGC | -0.0888
27 | CAGGAACG | 0.118
28 | GTCAAAAA | 0.144
29 | AGACCCAT | -0.152
30 | GCAGGTAA | 0.0517
31 | AACGCCTC | -0.0454
32 | TGATGCCA | -0.0459
33 | GTACTTGA | -0.209
34 | AAGCACCT | 0.106
35 | ACACAATA | 0.0111
36 | AACGCTCC | -0.276
37 | AAGCAGCG | 0.135
38 | CAGTGGTA | 0.115
39 | ATGCGCCC | 0.0661
40 | ATCCTGTA | 0.28
41 | GCGCCCGC | 0.315
42 | CCGCTAGA | -0.00443
43 | AGTCCAAA | -0.0142
44 | ATGGCGTC | 0.319
45 | GCGCCCAA | 0.18
46 | AACTTCCG | 0.267

Row | Sequence | PBM E-score
47 | CGGAACCA | 0.114
48 | AATTCCAA | 0.308
49 | GCAGTGGA | 0.11
50 | ACTTCGTA | 0.0106
51 | GAGGAACA | -0.193
52 | TGATTCCA | 0.0933
53 | ACGCCCGC | 0.105
54 | CAAAATTG | 0.0415
55 | AAAGGAAC | 0.219
56 | AGCGCCAA | 0.124
57 | GACAGGAC | 0.0783
58 | CCCTCCGG | -0.0226
59 | CACTCTGG | 0.0408
60 | ACCGAATA | -0.0481
61 | ACGCGTCC | 0.292
62 | AATCTTGA | 0.1
63 | ATACAGGA | 0.308
64 | ACTACTCC | 0.0438
65 | ACTGGACG | 0.303
66 | AGGAAGAG | -0.0854
67 | CCCACAAG | 0.0598
68 | GGGATCCA | 0.347
69 | GATACCAA | 0.154

Row | Sequence | PBM E-score
70 | CAGCCACG | 0.12
71 | AGTAACTC | -0.155
72 | AGGTAGCC | 0.238
73 | ACAAGATG | 0.294
74 | ATTAGACG | 0.295
75 | CCATCCAA | -0.121
76 | AGGGAAGA | -0.198
77 | CGGAACGA | 0.0962
78 | GACCTAGC | -0.152
79 | ACTGATCA | -0.148
80 | GGATATCC | -0.206
81 | ACCGCCAT | -0.181
82 | AGAGGATG | 0.315
83 | AATACCAC | 0.097
84 | CCTATAGC | -0.0383
85 | GAAGCTGC | 0.406
86 | CAAGCCCC | -0.18
87 | AGATGCCT | 0.17
88 | GTCCACAA | 0.224
89 | ATTGCCGC | -0.0608
